The campaign covered roughly 320,000 compounds. About 1,300 (0.41%) were called active. About 3% were inconclusive and are not listed. The rule behind the calls is not given here. These entries were drawn from the full list. Entries with a potency or affinity are not part of this list.
Test: growth inhibition of non-replicating M. tuberculosis (AID 488890);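 note: plate controls were DMSO cells for no effect and high antibiotic wells for full effect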
Details: Mycobacterium tuberculosis non-replicating, at 25 µM, stronger effect = higher value

Row | SMILES | inhibition [%]
1 | COc1ccc(-c2nnc(NC(=O)c3cc(C)on3)s2)cc1 | 71.9
2 | O=C(OCc1cc(Cl)cc2c1OCOC2)c1cccnc1Cl | 14.6
3 | CC(C)CCNc1nc(N)c([N+](=O)[O-])c(NCCO)n1 | -5.48
4 | CCOc1cc(C2C(C(=O)c3ccco3)=C(O)C(=O)N2CCc2ccccc2)ccc1O (configuration not stated) | 29.2
5 | COc1ccc(C2=NOC(Cn3nc(-c4ccccc4)cc3C(=O)NCc3cccc(Br)c3)C2)cc1 (configuration not stated) | -12.8
6 | Cn1c(N2CCCCC2)cc(=O)n(C)c1=O | -10.1
7 | CCOC(=O)C1CCCN(C2CC(=O)N(c3ccccc3)C2=O)C1 (configuration not stated) | 30.8
8 | COC(=O)[C@@H]1C[C@@H]2CC[C@@H](O)C[C@@H]2N1Cc1ccccc1OS(=O)(=O)c1ccc(C)cc1 | 26.6
9 | Cc1cccc(-c2noc(CCCC(=O)NCC3CCCO3)n2)c1 (configuration not stated) | 16.8
10 | O=C(c1cccc(S(=O)(=O)NCc2ccccc2)c1)N1CCN(c2ccccc2)CC1 | 17.1
11 | Cc1ccn2c(=O)nc(SCC(=O)Nc3ccc4c(c3)OCO4)nc2c1 | 25.1
12 | O=C(COc1ccc(Cl)cc1Cl)Nc1ccc(Cl)cn1 | 61
13 | Cc1ccc(C(=O)OCC(=O)Nc2ccc(Cl)cn2)s1 | 35.7
14 | O=C(COc1ccccc1Cl)Nc1ccc(Cl)cn1 | 29.8
15 | O=C(COC(=O)c1ccc([N+](=O)[O-])cc1)Nc1ccc(Cl)cn1 | 34.3
16 | c1ccc(-c2nnc(OCC3CCCO3)c3ccccc23)cc1 (configuration not stated) | 4.74
17 | CCOc1ccc(C(=O)N/N=C/c2ccc(SC)cc2)cc1 | 7.39
18 | COc1ccc(Br)cc1S(=O)(=O)N1CCN=C1c1ccccc1 | 9.49
19 | CCOC(=O)c1c[nH]c2c(C)ccc(Cl)c2c1=O | 5.99
20 | Cc1cccc(N=N/C(=C\O)C(=O)c2cccs2)c1 | 23.2
21 | O=C(/C(=C/O)N=Nc1ccccc1)c1cccs1 | 29.9
22 | CC1CCN(C(=O)CCCNC(=O)Cn2cnc3sc4c(c3c2=O)CCCC4)CC1 | -3.59
23 | Cc1onc(-c2c(F)cccc2Cl)c1C(=O)NCCc1ccncc1 | -2.23

Row | SMILES | inhibition [%]
24 | O=C(NCc1cccc2[nH]ccc12)C1CCC(=O)N(CCc2ccc(Cl)cc2)C1 (configuration not stated) | 14.7
25 | CN1C[C@@H]2C[C@@H](C3=Cc4cc(Cl)ccc4OC3)N3CCC[C@@]23C1=O | 8.63
26 | CN(CC(=O)Nc1ccccc1N1CCOCC1)CC(=O)Nc1ccc(F)c(F)c1F | 7.73
27 | CCCC(=O)NC(Nc1ccc(S(=O)(=O)Nc2cc(C)on2)cc1)(C(F)(F)F)C(F)(F)F | 69.8
28 | CC(/C=C/C=C/c1ccccc1)=N/NC(=O)c1ccc2c(c1)OCCO2 | 11.1
29 | C/C(=N/NC(=O)c1ccccc1)C(=O)O | 21.7
30 | O=C(N/N=C/c1ccc2c(c1)OCO2)C1COc2ccccc2O1 (configuration not stated) | 69.6
31 | CC(/C=C/c1ccccc1F)=N\NC(=O)C(C)C | 13.2
32 | CC(/C=C/c1ccccc1)=N/NC(=O)CNC(=O)c1ccc2c(c1)OCO2 | -0.44
33 | CC(/C=C/c1ccc2c(c1)OCO2)=N\NC(=O)C(O)c1ccccc1 (configuration not stated) | -1.85
34 | O=C(COc1cc(F)ccc1[N+](=O)[O-])Nc1cccc(S(=O)(=O)NC2=NCCC2)c1 | -15.8
35 | C=CCSc1nccc(=O)[nH]1 | 17.7
36 | COc1ccc(CCNC(=O)NC(C(F)(F)F)C(F)(F)F)cc1OC | -0.6
37 | N#Cc1ccc(C23CC4(C2)[C@H](CN(Cc2ccc(C(F)(F)F)cc2)[C@@H]4c2ccccc2)C3c2ccccc2)cc1 (some centres not stated) | 19.2
38 | Cc1cc(C)c(NC(=S)N2CCN(c3ccc([N+](=O)[O-])cn3)CC2)cc1C | -3
39 | OC/C(Br)=C(\Br)CO | -3.52
40 | CC(C)(C)NC(=O)c1ccc(NC(=O)C2COc3ccccc3O2)cc1 (configuration not stated) | 45.9
41 | COc1ccc(CNC(=O)C2COc3ccccc3O2)cc1 (configuration not stated) | 72.5
42 | NC(=O)c1ccc(NC(=O)C2COc3ccccc3O2)cc1 (configuration not stated) | 1.12
43 | COc1ccc(OC)c(NC(=O)C2COc3ccccc3O2)c1 (configuration not stated) | 30.6
44 | CCOC(=O)CN1C(=O)N[C@@H](c2ccccc2)C(C(=O)OC)=C1C | -18.9
45 | COCc1ccc(C(=O)N2CCCC(N3CCN(c4ccccc4C)CC3)C2)s1 (configuration not stated) | 20.7
46 | O=C1C2C3C=CC(C3)C2C(=O)N1CC1CCCO1 (configuration not stated) | -0.04

Row | SMILES | inhibition [%]
47 | NC(=O)CCn1c(C(=O)c2cc(Cl)c(N)c(Cl)c2)c2ccccc2[n+]1[O-] | 7
48 | O=C(Nc1cccnc1)C1OCCc2ccccc21 (configuration not stated) | -3.68
49 | COCCn1c(SCC(=O)Nc2ccc(S(=O)(=O)N(C)C)cc2)nc2ccccc21 | 0.14
50 | COc1cccc(NC(=O)CCC2CCN(C(=O)C3CC=CCC3)CC2)c1 (configuration not stated) | 6.11
51 | Cc1nc(-c2cccc(S(=O)(=O)N3CCCCC3)c2)cs1 | 3.4
52 | COc1ccccc1NC(=O)c1cc(-c2cc(OC)c(OC)c(OC)c2)nc2ccccc12 | 1.97
53 | COc1ccc(N/C(C)=C/C(=O)c2ccccc2)cc1 | 57.9
54 | C/C(=C\C(=O)c1ccc(Br)cc1)NNC(=O)c1ccc(O)cc1 | 67.2
55 | C/C(=C\C(=O)c1ccc(Br)cc1)NCc1ccccc1 | 52.8
56 | COc1ccc(/C(O)=C/C(=O)C(=O)NNC(=O)c2ccccc2)cc1 | 22.9
57 | CCOc1ccc(N2CC(C(=O)NCCCc3ccccc3)CC2=O)cc1 (configuration not stated) | 24.1
58 | Cc1cccc(NC(=O)Cn2cnc3sc(C)c(S(=O)(=O)N4CCC(C)CC4)c3c2=O)n1 | 7.28
59 | CCN1CCN(c2ccc(S(=O)(=O)N3CCOCC3)cc2NC(=O)c2sccc2C)CC1 | -12.4
60 | CC(=O)c1ccc(N2CCN(S(=O)(=O)c3cccc4nonc34)CC2)cc1 | 10.4
61 | O=C(O)CCSc1ccccn1 | -2.61
62 | O=C(O)CSc1ccccn1 | -10.9
63 | O=C(c1nnc(-c2ccncc2)o1)c1ccccc1Cl | 72.4
64 | O=C(c1ccccc1)c1nnc(-c2ccncc2)o1 | 49.9
65 | O=C(c1cccc(F)c1)N1CCC2(CC1)NCCc1[nH]cnc12 | -6.44
66 | CN(CC(O)COCc1cccs1)C1CCCCC1 (configuration not stated) | 4.88
67 | O=C(O)c1cc(-c2ccccc2)nc2ccccc12 | -4.94
68 | c1ccc(-c2cc3c(ccc4nonc43)nn2)cc1 | 21
69 | Cc1ccc(NC(=O)CC(C)N2CCCC2)cc1 (configuration not stated) | -3.18

Row | SMILES | inhibition [%]
70 | NCC(O)COCCC12CC3CC(CC(C3)C1)C2 (configuration not stated) | 8.67
71 | CC(NCC(O)COCc1ccc(Cl)cc1)c1ccccc1 (configuration not stated) | 78.5
72 | Cc1nnc(NC(=O)c2ccccc2NC(=O)c2ccccc2)s1 | 33.7
73 | O=C(Nc1nnc(C(F)(F)F)s1)c1cccnc1 | 27.8
74 | Cc1cc(-c2n[nH]c(=S)n2-c2ccccc2C)cs1 | -13.2
75 | COc1ccccc1NC(=O)COC(=O)/C=C/c1ccccc1[N+](=O)[O-] | 65.2
76 | CCN1C(=O)/C(=C/c2ccc(N3CCCC3)cc2)NC1=S | 52.1
77 | COC(=O)COc1ccc(/C=C2/NC(=O)N(CC(=O)OC)C2=O)cc1 | 9.12
78 | Cc1cc(C)n(-c2ccc(C(=O)Nc3cccc(S(=O)(=O)N4CCCC4)c3)cc2)n1 | -4.31
79 | C=CCn1c(SCC(=O)Nc2cc(C)cc(C)c2)nnc1-c1cnccn1 | -3.18
80 | CC[n+]1c(/C=C/Nc2ccccc2)oc2ccccc21 | 67.7
81 | CC[n+]1c(/C=C/Nc2ccccc2)oc2ccc(OC)cc21 | 35.5
82 | Cc1cc(=O)oc2c3c(cc(OCC(=O)NCc4cccnc4)c12)OC(C)(C)CC3 | 7.63
83 | CC(=O)OCCc1c2ccccc2c(CCCN(C)C)c2ccccc12 | 41.4
84 | Cc1onc(-c2c(Cl)cccc2Cl)c1C(=O)OCC(=O)c1ccccc1 | 15.6
85 | Cc1onc(-c2c(Cl)cccc2Cl)c1COC(=O)c1ccc(Cl)cc1 | 16.1
86 | COc1c(F)c(F)cc2c(=O)c(C(=O)O)cn(C3CC3)c12 | 4.5
87 | Cc1c(-n2cc(C(=O)O)c(=O)c3cc(F)c(N4CCCC(O)C4)c(F)c32)c(=O)n(-c2ccccc2)n1C (configuration not stated) | 0.14
88 | CCOC(=O)c1cn(C2CC2)c2c(F)c(F)c(F)cc2c1=O | -13
89 | CC1CCc2cc(F)cc3c(=O)c(C(=O)O)cn1c23 (configuration not stated) | 35.4
90 | C=CCN(CC=C)C(=O)COC(=O)c1ccc(Sc2ncn[nH]2)c([N+](=O)[O-])c1 | 43.1
91 | Cc1ccc(-c2ccc(SCC(=O)N3CCc4ccccc43)nn2)cc1 | -0.83
92 | CC(=O)Nc1ccc(Nc2cc(C)nc3c(-c4ccc(Cl)cc4)c(C)nn23)cc1 | 2.43

Row | SMILES | inhibition [%]
93 | Cc1cc(NCCCn2ccnc2)n2nc(C)c(-c3ccc(Cl)cc3)c2n1 | -1.28
94 | Cc1cc(NCc2ccccc2)n2ncc(-c3ccccc3)c2n1 | 14.7
95 | CCCc1cc(N2CCCC2)n2nc(C)c(-c3ccccc3)c2n1 | 43.4
96 | CCCc1cc(N2CCN(c3ccccn3)CC2)n2nc(C)c(-c3ccccc3)c2n1 | 2.63
97 | Cc1cc(NC2CCCC2)n2ncc(-c3ccccc3)c2n1 | 36.8
98 | Cc1nn2c(NCCCn3ccnc3)cc(C(C)C)nc2c1-c1ccccc1 | 75.8
99 | CC(=O)Nc1ccc(Nc2cc(C(C)C)nc3c(-c4ccccc4)c(C)nn23)cc1 | 5.77
100 | Nc1cc(N2CCNCC2)c([N+](=O)[O-])cc1Cl | 6.14
101 | Cc1ccc(CNC(=O)C2CCCN(C(=O)N(C)C)C2)cc1 (configuration not stated) | -2.88
102 | C=CCN1C(=O)c2ccc(C(=O)OCC(=O)Nc3ccccc3OC)cc2C1=O | -2.33
103 | CC(=O)c1cc(CN2CCN(Cc3ccccc3)C(CCO)C2)cs1 (configuration not stated) | 1.86
104 | Cc1cc(C(=O)N(C)CC(=O)Nc2ccc(Cl)c(C(F)(F)F)c2)no1 | 6.97
105 | Cc1c(NC(=O)COC(=O)Cn2cc(C(F)(F)F)ccc2=O)cccc1[N+](=O)[O-] | -1.08
106 | Cc1cc(C)n2nc(SCC(=O)N(Cc3ccccc3)C3CCS(=O)(=O)C3)nc2n1 (configuration not stated) | -1.73
107 | Cc1cc(Nc2ccccc2)n2nc(C)c(-c3ccccc3)c2n1 | 15.2
108 | Cc1cc(NCCC(C)C)n2nc(C)c(-c3ccccc3)c2n1 | 49.1
109 | COc1ccc(C(=O)CC(=O)c2ccccc2O)cc1OC | 22.7
110 | O=C(CC(=O)c1ccccc1)Nc1ccc(Cl)cc1 | 51.8
111 | Cc1ccc(O)c(C(=O)CC(=O)c2cccc(F)c2)c1 | -5.71
112 | O=C(CCc1ccccc1)NNC(=O)c1cc(Cl)ccc1O | -5.64
